# Shown are actives, neighbours in structure and some others; about 11% of the full set was active somewhere.
# BAZ2B inh: blocks human BAZ2B. 4.4% of 360,000 active. Potency, µM (highest dose often 114 µM), inactives show at the highest dose activity change, negative = inhibition, actives largely listed as inhibitors. AlphaScreen BAZ2B-H3K14Ac peptide displacement. Q9UIF8; further: potency means the concentration at half of the fitted maximal effect; on the % scale 0 is the no-effect control and ±100 the full control effect; nearly all actives have a fitted effect of over 60% in size
#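 AlphaScreen displacement of biotin-H3(5-23)K14Ac peptide (50 nM final) from BAZ2B (50 nM final) in PBS pH 7.4, 0.01% Tween-20; complex preformed 30 min RT, then compounds (top 110 uM) 30 min RT, beads 20 min dark.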
# PI5P4Ka inh: PI5P4K alpha (human) kinase inhibition; P48426; AID 652105; max response, %; PI5P4Kalpha enzyme, ADP-Glo luminescence, 60 min; active compounds read low; 1.2% of 330,000 active; active means max response of -50% or lower; inconclusive means between -30% and -50%; inactive means -30% or higher; further: value at the top dose of about 77 µM; on the % scale 0 is the no-effect control and ±100 the full control effect
# Target sequence (P48426 whole entry, looked up): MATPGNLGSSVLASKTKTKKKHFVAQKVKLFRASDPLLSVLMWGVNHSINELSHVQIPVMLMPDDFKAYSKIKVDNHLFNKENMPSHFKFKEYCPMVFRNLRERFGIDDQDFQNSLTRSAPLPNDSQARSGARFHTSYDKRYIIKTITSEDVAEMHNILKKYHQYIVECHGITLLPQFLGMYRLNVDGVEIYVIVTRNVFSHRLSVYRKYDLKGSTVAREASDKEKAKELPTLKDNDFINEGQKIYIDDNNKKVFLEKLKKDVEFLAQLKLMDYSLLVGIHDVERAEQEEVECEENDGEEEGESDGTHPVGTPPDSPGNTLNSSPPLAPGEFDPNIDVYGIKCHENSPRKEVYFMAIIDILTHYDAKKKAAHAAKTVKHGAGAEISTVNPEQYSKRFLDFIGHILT
#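 qHTS, 1536-well: enzyme/substrate mix, compound by pin tool, 5 microM ATP final; RT 60 min; ADP-Glo reagents 1 (45 min) then 2 (30 min); luminescence.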
# G9a block: blocks human histone lysine methyltransferase G9a; G9a H3K9 monomethylation, AlphaScreen, 2 h; Potency, µM (titrated, usually from 102 µM), for inactives: at the highest dose activity, negative = inhibition, hits mostly inhibitors; 8.8% of 350,000 active; AID 504332; further: potency means the concentration at half of the fitted maximal effect; on the % scale 0 is the no-effect control and ±100 the full control effect; nearly all actives have a fitted effect of over 75% in size
# Target sequence (Q96KQ7 913-1193 limits assumed): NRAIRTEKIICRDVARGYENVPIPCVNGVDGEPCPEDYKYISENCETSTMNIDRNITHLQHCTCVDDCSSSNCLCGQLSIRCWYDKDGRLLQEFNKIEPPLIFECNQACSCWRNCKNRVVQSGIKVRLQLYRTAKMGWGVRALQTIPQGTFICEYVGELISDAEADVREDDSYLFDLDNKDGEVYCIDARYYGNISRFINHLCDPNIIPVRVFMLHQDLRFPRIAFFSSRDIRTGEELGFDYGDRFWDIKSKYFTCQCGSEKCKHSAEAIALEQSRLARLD
#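 AlphaScreen detection with an anti-monomethyl H3K9 antibody quantified product after a 2 h room-temperature reaction containing 500 nM biotinylated H3K9 peptide, 20 µM SAM and 20 nM enzyme, which had been preincubated 15 min with compound.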
# JMJD2A Tudor: blocks the human JMJD2A Tudor domain | AlphaScreen JMJD2A-Tudor / H3K4me3 peptide binding | Potency, µM (top dose mostly 114 µM), inactives show at the top dose activity change, negative = inhibition, most hits filed as inhibitors | 4.4% of 390,000 active; further: potency means the concentration at half of the fitted maximal effect; on the % scale 0 is the no-effect control and ±100 the full control effect; nearly all actives have a fitted effect of over 50% in size
# L3MBTL1 inh: inhibitors of human L3MBTL1; AlphaScreen L3MBTL1–H3K9me1 peptide binding; Potency, µM (series often up to 57.1 µM), for the others: at the top dose activity, negative = inhibition, most hits filed as inhibitors; 0.66% of 230,000 active; AID 485360; further: potency means the concentration at half of the fitted maximal effect; on the % scale 0 is the no-effect control and ±100 the full control effect; nearly all actives have a fitted effect of over 60% in size
#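 First, the protein-peptide complex forms for 30 min at room temperature (L3MBTL1 50 nM, biotinylated H3K9me1 peptide 75 nM). Next, compounds are pin-transferred and incubated 30 min. Finally, AlphaScreen beads are added and read after 30 min.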
# HP1b binding inh: blocks HP1-beta chromodomain binding to methylated histone tails. P83916. AlphaScreen HP1-beta / biotin-H3K9me3 peptide binding. Potency, µM (series often up to 114 µM), for inactives: at the highest dose activity change, negative = inhibition, most hits filed as inhibitors. 0.56% of 390,000 active. AID 540317; further: potency means the concentration at half of the fitted maximal effect; nearly all actives have a fitted effect of over 70% in size
#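 HP1-beta protein (50 nM final) preincubated 30 min at room temperature with biotinylated H3(1-18)K9me3 peptide (50 nM) in PBS pH 7.4, 0.01% Tween-20, then compound added for 30 min. AlphaScreen streptavidin donor/nickel chelate acceptor beads (10 ug/mL final), 30 min dark, luminescence read.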
# Numbers without * were called inactive; ? = inconclusive; nt = not tested or not shown; [ ] = another dose, or the depositor's remark. Unless noted, the call rests on the fitted dose curve; in most records, active means well fitted inhibition curve with a large enough effect; inconclusive means small, poorly fitted or top-dose-only effect; inactive means no such curve, though single readings can be large or run the other way.
SMILES,BAZ2B inh,PI5P4Ka inh,G9a block,JMJD2A Tudor,L3MBTL1 inh,HP1b binding inh
Cc1cc(SCC(=O)c2ccccc2)nc(C)n1,9%,1,50µM*,-6%,-1%,39%
COc1ccc(NC(=O)Cn2c(=O)oc3cc(S(=O)(=O)N4CCCCC4C)ccc32)cc1 (stereo unspecified),-2%,nt,6%[59 µM],-7%,nt,33%
CCOc1ccc(NC(=S)NC(=O)Cc2ccccc2)cc1,-26%,9,?,6%,nt,39%
CCCCC(=O)NNC(=S)NC(=O)CCC,26%,-10,10µM*,50µM*,27%,21%
Cc1ccc(-c2nc(Nc3cccc(C)c3)sc2CC(=O)O)cc1,-16%,-1,nt,?,22%,-9%
O=C(NNC(=S)NC(=O)c1ccc(F)cc1)c1cccnc1,7%,-8,11µM*,-8%,nt,6%
O=C(NNc1ccccc1[N+](=O)[O-])Nc1ccc(Cl)c(Cl)c1,?,9,7.1µM*,-15%,-2%,5%
COc1cc(SC#N)ccc1N=Cc1c(C)[nH]n(-c2ccc(Cl)cc2)c1=O,10%,-13,-6%[12.7 µM],-19%[11.4 µM],-2%,1%
Cc1ccc(/C(O)=C/c2nc3cc(C)ccc3oc2=O)cc1,0%,-5,nt,0%,3%,33%
Cc1ccc(S(=O)(=O)NC(=O)Nc2ncc3c(n2)CC(c2ccco2)CC3=O)cc1 (stereo unspecified),-28%,-4,18µM*,-6%,-6%,50%
O=C(O)CCCNc1cc(N2CCN(C3CCCCC3)CC2)c2noc3c2c1C(=O)c1ccccc1-3,32µM*,nt,16µM*,35µM*,nt,22µM*
CC(=O)SC1CC2=CC(=O)CC[C@]2(C)C2CC[C@@]3(C)C(CC[C@@]34CCC(=O)O4)C12 (stereo partly specified),nt,nt,27%[59 µM],nt,nt,nt
O=C(NNC(=S)Nc1ccccc1)c1cccnc1,-23%,6,56µM*,-12%,nt,38%
COc1cc2c(cc1OC)CN(Cc1cc(=O)oc3cc(C)c(C)cc13)CC2,-9%,5,7.9µM*,-22%,-9%,35%
CC[C@](N)(CCC(=O)O)C(=O)O,nt,nt,34%[59 µM],nt,nt,nt
NS(=O)(=O)c1ccc(CCNC(=O)c2nc(SCc3ccccc3F)ncc2Cl)cc1,-2%,nt,4%[59 µM],-14%,nt,28%
COc1ccccc1/C=C1\SC(N2CCC(C)CC2)=NC1=O,-21%,4,-11%,-26%,nt,13%
Cc1ccc(C(=O)CC2(O)C(=O)N(Cc3ccccc3F)c3ccccc32)cc1 (stereo unspecified),?,nt,-23%[59 µM],-20%,nt,17%
O=C(N/N=C/c1ccc(Sc2nc3ccccc3[nH]2)o1)c1ccncc1,-6%,-9,45µM*,-13%,11%,?
CN(C)c1ccc(CNc2nc(-c3ccco3)nn2S(=O)(=O)c2ccc3ccccc3c2)cc1,8.9µM*,nt,7.9µM*,8.9µM*,nt,?
CCOc1ccc(-c2cn3c(n2)sc2cc(C(=O)NCCCN(CC)CC)ccc23)cc1,2%,nt,-3%[59 µM],7%,nt,29%
Cc1cc(C([O-])=C(C(=S)Nc2ccc(F)cc2)[n+]2ccccc2)c(C)n1-c1ccc(F)cc1,nt,-5,nt,nt,nt,50µM*
COc1ccc(C=O)c(OCc2cn(CC(=O)c3ccc(O)cc3)nn2)c1,nt,-19,nt,79µM*,nt,6%
O=C1/C(=C/c2cccs2)CCC/C1=C\c1cccs1,5.6µM*,14,14%,?,nt,?
CCOc1ccc(Cn2c(CNS(=O)(=O)c3ccc(Cl)s3)nc3cccnc32)cc1,-1%,nt,43%[59 µM],-17%,nt,28%[57 µM]
SMILES,BAZ2B inh,PI5P4Ka inh,G9a block,JMJD2A Tudor,L3MBTL1 inh,HP1b binding inh
c1ccc2sc(NCC3CCCO3)nc2c1 (stereo unspecified),-8%,1,3%,-5%,9%,43%
O=C(CN1C(=O)/C(=C/c2cccc(Br)c2)SC1=S)NCCCN1CCOCC1,?,-14,nt,?,nt,?
Cc1cc(C(=O)OCC(=O)N2CCOCC2)c(C)n1-c1ccccc1,nt,0,nt,-7%,-2%,7%
COc1nccnc1NS(=O)(=O)c1ccc(NC(=S)NC(=O)c2ccccc2)cc1,?,-2,40µM*,?,-5%,-16%
CCOc1ccccc1OCCCC(=O)N(CC)CC(=O)Nc1ccc(NC(C)=O)cc1,9%,2,50µM*,-10%,-6%,13%
Cc1[nH]c2ccccc2c1CN1CCc2ccccc2C1,?,nt,13µM*,40µM*,nt,-39%
O=C(O)c1cc(N/N=C/c2ccc3c(c2)OCO3)ccc1Cl,?,-53*,50µM*,-25%,-24%,39%
Brc1ccccc1/C=N/Nc1ccc2ccccc2n1,-10%,5,-14%[59 µM],-24%,3%,26%
Cc1ccc(-n2c(=O)cc(N3CC(C)OC(C)C3)[nH]c2=O)cc1 (stereo unspecified),nt,1,?,-11%,nt,15%
O=[N+]([O-])c1ccc([N+](=O)[O-])c(Nc2ccc(N3CCOCC3)cc2)c1,18µM*,-2,-35%[12.7 µM],18µM*,-9%,?
C/C(=N\NC(=O)c1cc2ccccc2cc1O)c1cc2ccccc2o1,2%,-91*,1%,-35%,-29%,8%
COc1cccc(NC(=O)NC2(C(F)(F)F)Oc3ccccc3O2)c1,11%,2,3.5µM*,71µM*,-8%,20%
COc1ccc(C(=O)O)cc1S(=O)(=O)NCc1ccccn1,71µM*,4,6%,?,nt,13%
COC(=O)c1ccccc1NC(=O)C1=C(C)C(=O)OC12CCCCCC2,25%,nt,10%[59 µM],17%,nt,35%
C=CCNc1nc(N2CCCCC2)c(C#N)c2c1CN(Cc1ccccc1)CC2,-34%,2,-15%,-34%,8%,3%
COc1ccc2nc(C)cc(Sc3nc4ccccc4s3)c2c1,19%,-3,14µM*,79µM*,10%,34%
COc1ccc(C(=O)/C=C/c2ccc(OC)cc2OC)c(O)c1,?,4,?,18µM*,-14%,-19%
COc1cc(/C=C2\SC(=O)NC2=O)ccc1Oc1ccc([N+](=O)[O-])cc1[N+](=O)[O-],45µM*,3,10µM*,35µM*,-15%,?
COc1ccc(NC(=S)NNC(=O)c2cccnc2)cc1OC,-15%,-2,45µM*,-15%,4%,21%
C#CCOCCOCCOCCNc1nc(N2CCN(C(=O)[C@H](CCCCN)n3cc([C@@H](N)CC(N)=O)nn3)CC2)nc(N2CCN(C(=O)[C@H](CCCCN)n3cc([C@@H](N)CC(N)=O)nn3)CC2)n1,nt,-2,nt,79µM*,2%,40%
COc1cccc(-c2nnc(NC(=O)CCS(=O)(=O)c3ccc(C)cc3)o2)c1,-30%,2,7%,-23%,7%,29%
Cc1c(/C=N/NC(N)=O)c2ccccn2c1C(=O)c1ccncc1,-37%,6,45µM*,?,-13%,4%
Cc1ccccc1NC(=O)C1CC(=O)n2ncnc2N1 (stereo unspecified),-18%,1,45µM*,7%,nt,67%
Cc1ccc(OCc2n[nH]c(=S)n2N)cc1C,-19%,0,?,?,nt,22%
CCOc1ccccc1CNC(=O)c1cc2c(=O)n(Cc3cccnc3)ccc2nc1C,-17%,nt,-1%[59 µM],-18%,nt,22%
O=C1c2ccccc2C(O)(c2ncc[nH]2)N1C1CCCCC1 (stereo unspecified),-7%,10,20µM*,?,5%,17%
COc1ccc(-c2csc(NS(=O)(=O)c3ccc([N+](=O)[O-])cc3)n2)cc1,35µM*,-8,?,?,-17%,-21%
